Laboratory results from PubChem BioAssay (NCATS).
Records with an inconclusive call do not appear. Active and inactive are the calls of the source. Unless noted, calls follow the shape of the dose curve; as a rule, active = well fitted curve in the direction sought with a large enough effect; inconclusive = small, poorly fitted or top-dose-only effect, or another doubt; inactive = no such curve, though single readings can be large; an effect the other way counts as inactive or inconclusive.

Assays:
[1] = target: Protein phosphatase 1D (Homo sapiens) (UniProt O15297); assay: Rhodamine-PBP qHTS Assay for Modulators of WT P53-Induced Phosphatase 1 (WIP1) (AID 1347425)
Chain of Protein phosphatase 1D (Homo sapiens) (O15297 whole entry, looked up): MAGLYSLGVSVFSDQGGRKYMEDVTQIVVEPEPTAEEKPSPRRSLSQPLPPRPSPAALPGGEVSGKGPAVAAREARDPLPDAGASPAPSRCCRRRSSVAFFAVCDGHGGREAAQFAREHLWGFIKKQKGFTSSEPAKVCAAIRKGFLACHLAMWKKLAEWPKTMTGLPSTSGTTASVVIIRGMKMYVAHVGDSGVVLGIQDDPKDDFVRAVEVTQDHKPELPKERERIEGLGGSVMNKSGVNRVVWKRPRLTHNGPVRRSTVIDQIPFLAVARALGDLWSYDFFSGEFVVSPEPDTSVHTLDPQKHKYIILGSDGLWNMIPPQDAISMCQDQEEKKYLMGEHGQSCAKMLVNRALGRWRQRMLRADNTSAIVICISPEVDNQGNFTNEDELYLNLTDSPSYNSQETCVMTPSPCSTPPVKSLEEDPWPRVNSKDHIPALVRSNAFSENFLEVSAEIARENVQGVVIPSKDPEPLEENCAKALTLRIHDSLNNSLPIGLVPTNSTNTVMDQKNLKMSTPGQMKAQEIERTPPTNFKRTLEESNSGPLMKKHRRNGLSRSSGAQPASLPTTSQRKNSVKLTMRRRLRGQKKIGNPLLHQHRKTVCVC
How it was run: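 5 nM WIP1 + 10 uM Rh-PBP, 50 mM Tris pH 7.5, 30 mM MgCl2, 1 mM TCEP, 0.1 mM EGTA, BSA; cpds pinned, 1 hr RT; + 10 uM phosphopeptide; fluorescence 1-min reads x 11 min; delta = f1 - f0.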

[2] = Primary qHTS for inhibitors of La Crosse Virus (LACV) - induced cell death in SH-SY5Y cells (AID 1508616);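 also: top concentration of the series differs between compounds; higher means more rescue of cells from virus-induced death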
How it was run: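 SH-SY5Y, 6000 cells/well; cpd via pin tool in DMSO; LACV 0.01 MOI; 6 d 37C 5% CO2; ATPLite, 5 min RT; luminescence normalized to ±virus DMSO controls.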

[3] = target: Calcium and integrin-binding protein 1 (Homo sapiens) (UniProt Q99828); assay: Primary qHTS for Identification of Calcium Integrin Binding Protein 1 (CIB1) Competitor (AID 1508620);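 also: GST tagged CIB1 binding a fluorescein labelled alphaIIb integrin peptide tracer; top concentration of the series differs between compounds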
Chain of Calcium and integrin-binding protein 1 (Homo sapiens) (Q99828 whole entry, looked up): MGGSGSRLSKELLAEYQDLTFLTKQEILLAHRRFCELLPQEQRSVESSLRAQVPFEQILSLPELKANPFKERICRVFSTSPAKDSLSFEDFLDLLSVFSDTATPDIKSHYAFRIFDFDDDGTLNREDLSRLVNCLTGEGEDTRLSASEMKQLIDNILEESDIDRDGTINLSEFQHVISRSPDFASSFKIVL
How it was run: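 CIB1-GST (1 uM final) and compound incubated 15 min at room temperature before adding FITC-alphaIIb peptide tracer (100 nM final). Competition for binding read by fluorescence polarization (ex 480, em 540) after another 15 min at room temperature.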

[4] = target: Cytochrome P450 2C9 (Homo sapiens) (UniProt P11712); assay: Cytochrome P450 family 2 subfamily C member 9 (CYP2C9) small molecule antagonists: luciferase biochemical (cell-free) qHTS assay (AID 1645842; active = well fitted curve in the direction sought with a large enough effect in the repeat runs; an effect the other way counts as inactive or inconclusive; also: nearly all actives have a fitted effect of over 55% in size; also: potency is read from the fitted curve at half-maximal effect)
Chain of Cytochrome P450 2C9 (Homo sapiens) (P11712 whole entry, looked up): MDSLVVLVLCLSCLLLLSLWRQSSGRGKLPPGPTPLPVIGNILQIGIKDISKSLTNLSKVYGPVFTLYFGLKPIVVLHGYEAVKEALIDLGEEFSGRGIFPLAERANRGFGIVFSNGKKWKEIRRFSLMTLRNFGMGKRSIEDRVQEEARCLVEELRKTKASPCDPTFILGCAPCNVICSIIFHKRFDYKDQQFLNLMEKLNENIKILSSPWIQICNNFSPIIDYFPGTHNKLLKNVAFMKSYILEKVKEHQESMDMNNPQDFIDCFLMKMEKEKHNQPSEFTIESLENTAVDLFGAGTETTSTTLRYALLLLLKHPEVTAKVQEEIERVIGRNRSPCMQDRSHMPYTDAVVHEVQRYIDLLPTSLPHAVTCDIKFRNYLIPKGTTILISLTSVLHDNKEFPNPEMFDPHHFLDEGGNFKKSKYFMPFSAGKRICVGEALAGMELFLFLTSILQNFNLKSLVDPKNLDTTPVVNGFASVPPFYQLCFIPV
How it was run: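 P450-Glo CYP2C9 system: proluciferin substrate with enzyme in mix containing 0.4% BSA, 10 min at room temperature, then NADPH regeneration solution added and incubated 1 h at 37C. Detection reagent stopped reaction; luminescence read after 20 min as RLU.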

[5] = target: Cytochrome P450 2D6 (Homo sapiens) (UniProt P10635); assay: Cytochrome P450 family 2 subfamily D member 6 (CYP2D6) small molecule antagonists: luciferase biochemical (cell-free) qHTS assay (AID 1645840; active = well fitted curve in the direction sought with a large enough effect in the repeat runs; an effect the other way counts as inactive or inconclusive; also: nearly all actives have a fitted effect of over 55% in size; also: potency is read from the fitted curve at half-maximal effect)
Chain of Cytochrome P450 2D6 (Homo sapiens) (P10635 whole entry, looked up): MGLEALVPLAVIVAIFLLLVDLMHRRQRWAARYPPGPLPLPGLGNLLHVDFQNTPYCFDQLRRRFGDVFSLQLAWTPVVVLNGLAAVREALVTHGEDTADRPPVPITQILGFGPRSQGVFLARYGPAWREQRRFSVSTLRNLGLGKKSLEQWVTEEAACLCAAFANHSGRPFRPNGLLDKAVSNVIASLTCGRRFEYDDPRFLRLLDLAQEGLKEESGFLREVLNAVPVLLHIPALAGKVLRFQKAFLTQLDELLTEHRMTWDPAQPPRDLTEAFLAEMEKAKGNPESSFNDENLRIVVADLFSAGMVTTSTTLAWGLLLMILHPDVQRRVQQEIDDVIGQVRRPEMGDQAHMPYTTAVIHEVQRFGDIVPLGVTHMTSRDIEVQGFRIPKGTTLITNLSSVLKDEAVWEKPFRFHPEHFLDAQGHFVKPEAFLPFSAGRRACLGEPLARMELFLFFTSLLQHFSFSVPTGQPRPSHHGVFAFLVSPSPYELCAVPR
How it was run: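 P450-Glo CYP2D6 system: proluciferin substrate converted by enzyme to luciferin, read by luminescence proportional to activity. Enzyme-substrate mix with compound 10 min at room temperature, then NADPH regeneration 1 h before detection reagent.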

[6] = Primary qHTS for small molecule stabilizers of the endoplasmic reticulum resident proteome: Secreted ER Calcium Modulated Protein (SERCaMP) assay (AID 1508630)
How it was run: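 The SH-SY5Y reporter protocol was run at 3 concentrations up to 38.3 uM (primary) or 11 concentrations (follow-up): 16 h compound, 100 nM thapsigargin for 4 h, then extracellular luciferase luminescence.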

[7] = Primary qHTS for inhibitors of SARS-S pseudo-typed particle cell entry (AID 1479145; calls by dose curve; also: nearly all actives have a fitted effect of over 45% in size)
[8] = Primary qHTS for Huh7 cytotoxicity: counterscreen for inhibitors of MERS-S pseudotyped particle cell entry (AID 1479147; calls by dose curve)
[9] = Primary qHTS for inhibitors of MERS-S pseudo-typed particle cell entry (AID 1479149; calls by dose curve; also: nearly all actives have a fitted effect of over 60% in size)
[10] = Primary qHTS for Vero E6 cytotoxicity: counterscreen for inhibitors of SARS-S pseudo-typed particle cell entry (AID 1479150; calls by dose curve)
[11] = target: Calcium and integrin-binding protein 1 (Homo sapiens) (UniProt Q99828); assay: Confirmatory qHTS for Identification of Calcium Integrin Binding Protein 1 (CIB1) Competitor (AID 1508617); also: nearly all actives have a fitted effect of over 65% in size
How it was run: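 Confirmatory qHTS measures displacement of a FITC-alphaIIb peptide (100 nM) from CIB1-GST (1 uM) by fluorescence polarization. Calcium-containing HEPES buffer, pH 7.4; two 15 min room-temperature incubations.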

[12] = A High-Content qHTS Against Drug Library for the Identification of Small Molecules that Inhibit DYT1 Early Onset Primary Dystonia-Associated Cell Pathology (AID 1645839; calls by dose curve; also: series mostly up to about 46 µM)
How it was run: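 High-content imaging quantified EGFP-TorsinA mislocalization in HEK293-derived cells inducibly expressing DYT1 mutant torsinA, after 48 h exposure to compound given together with tetracycline induction. Cell count served as a toxicity channel alongside %pathology.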

Measured: Potency

C=CCC1=C(C)C(OC(=O)C2C(C=C(C)C)C2(C)C)CC1=O (centres undefined)
active: [4] 5.02 µM
inactive: [1] | [2] | [3]

c1cc2ccc3cccc4ccc(c1)c2c34
inactive: [1] | [2] | [3] | [5] | [4]

CC1(C)CC/C(=C/c2ccc(Cl)cc2)C1(O)Cn1cncn1 (centres undefined)
inactive: [1] | [2] | [3] | [6]
active: [5] 9.41 µM | [4] 0.611 µM

O=[N+]([O-])/N=C1\NCCN1Cc1ccc(Cl)nc1
not listed: [3] | [5] | [11] | [12]
inactive: all other assays above

CC[N+]1(CCOC(=O)C(O)(c2ccccc2)c2ccccc2)CCCCC1
inactive: [1] | [7] | [8] | [9] | [10] | [2] | [4]

CCCCC(CC)COC(=O)c1ccccc1C(=O)OCC(CC)CCCC (centres undefined)
inactive: [1] | [2] | [3]

C=CC(=O)NCNC(=O)C=C
inactive: [1] | [2] | [3] | [6] | [5] | [4]

CO/C=C(/C(=O)OC)c1ccccc1Oc1cc(Oc2ccccc2C#N)ncn1
active: [4] 3.66 µM
inactive: [1] | [2] | [3] | [6]

COCCOCCO
inactive: [1] | [2] | [3] | [5] | [4]

CCCCOC(=O)c1ccccc1C(=O)OCc1ccccc1
active: [4] 8.2 µM
inactive: [1] | [2] | [3] | [6]

O=C(O)COc1ccccc1
not listed: [11] | [12]
inactive: all other assays above

O=C(O)COc1nc(Cl)c(Cl)cc1Cl
inactive: [1] | [2] | [3] | [6] | [5] | [4]

CC(C)Oc1cccc(NC(=O)c2ccccc2C(F)(F)F)c1
inactive: [1] | [2] | [11] | [6]
active: [4] 5.97 µM

O=C(O)c1cc(Oc2ccc(C(F)(F)F)cc2Cl)ccc1[N+](=O)[O-]
inactive: [1] | [2] | [3] | [6] | [12]

O=C(Nc1ccccc1-c1ccc(Cl)cc1)c1cccnc1Cl
inactive: [1] | [2] | [3] | [6] | [4]

C1CCC(NC2CCCCC2)CC1
inactive: [1] | [7] | [8] | [9] | [10] | [6] | [4]

CCC(=O)O[C@@H]1C=C2CCC3C(CCC4(C)C3CC[C@@H]4OC(=O)CC)C2CC1 (some centres undefined)
active: [4] 19.5 µM
not listed: [5] | [11] | [12]
inactive: all other assays above

COC(C)(C)CCCC(C)C/C=C/C(C)=C/C(=O)OC(C)C (centres undefined)
inactive: [1] | [2] | [3] | [6] | [12]

O=S(=O)(O)C(F)(F)C(F)(F)C(F)(F)C(F)(F)F
inactive: [1] | [2] | [3] | [6] | [5]
active: [4] 18.9 µM

O=C(O)CCCOc1ccc(Cl)cc1Cl
inactive: [1] | [2] | [3]

CC(C)(C)C(O)C(Oc1ccc(Cl)cc1)n1cncn1 (centres undefined)
active: [4] 21.2 µM
inactive: [1] | [2] | [3] | [6]

CCOCCOC(C)=O
inactive: [1] | [2] | [3] | [4]

CC(O)CN1CCN(CC(=O)[O-])CCN(CC(=O)[O-])CCN(CC(=O)[O-])CC1.[Gd+3] (centres undefined)
inactive: [1] | [2] | [3] | [6] | [4]

Nc1ccc([N+](=O)[O-])cc1
inactive: [1] | [2] | [3] | [4]

ClC1=C(Cl)[C@]2(Cl)[C@@H]3[C@@H]4C[C@@H]([C@H]5O[C@@H]45)[C@@H]3[C@@]1(Cl)C2(Cl)Cl
inactive: [1] | [2] | [3] | [6]

OCCCBr
inactive: [1] | [2] | [3]

Cc1cc(O)ccc1Cl
not listed: [5] | [11] | [12]
inactive: all other assays above

Fc1cc(Br)ccc1CBr
inactive: [1] | [2] | [3] | [6] | [4]

O=[N+]([O-])c1ccc([As](=O)(O)O)cc1
not listed: [5] | [9] | [11] | [12]
inactive: all other assays above

Nc1ccc(Cl)cc1
inactive: [1] | [2] | [3]

CCOP(=O)(NC(C)C)Oc1ccc(SC)c(C)c1 (centres undefined)
active: [5] 3.88 µM | [4] 9.47 µM
inactive: [1] | [2] | [3]

COC(=O)c1cncn1C(C)c1ccccc1 (centres undefined)
active: [4] 11 µM
not listed: [3] | [5] | [11] | [12]
inactive: all other assays above

O=C(O)C(Cl)Cl
inactive: [1] | [2] | [3] | [6] | [5] | [4]
